This is an account of results in ChEMBL document CHEMBL1157539, “Thousands of chemical starting points for antimalarial lead identification” (Nature, 2010).

Values joined by “and” are separate entries in the source; they are usually repeats but may differ in a detail not shown here. Equal values may be shown once.

Common to all, as to assay type: functional
Test [1] deals with Plasmodium falciparum. The experiment in a line: GSK_TCMDC: Inhibition of Plasmodium falciparum 3D7 in whole red blood cells, using parasite LDH activity as an index of growth. Test compounds present at 2uM.
Test [2] deals with Plasmodium falciparum. Description: GSK_TCMDC: Inhibition of Plasmodium falciparum Dd2 in whole red blood cells, using parasite LDH activity as an index of growth. Test compounds present at 2uM.
The test system of test [3] is HepG2. The experiment in a line: GSK_TCMDC: Percent inhibition of human HepG2 cell line. Test compounds present at 10uM.

Take `Cc1ccccc1C1CCN(C2CCC(NC(=O)C3=Cc4ccccc4OC3)CC2)CC1` (stereo unspecified): the results for the Inhibition in test [1], in test [2] and in test [3] were 91%, 15% and 26%, respectively.
With `COc1ccc(C(=O)N[C@@H](CC(C)C)C(=O)NC2CC[C@@H](C)N(C(=O)Nc3ccc(Cl)cc3)CC2=O)cc1OCCN1CCOCC1` (stereo partly specified), the Inhibition is on record as 96% in test [1], 91% in test [2] and 5% in test [3].
As for `CCN(C(=O)NC)C1c2cc(C#N)ccc2OC(C)(C)C1O` (stereo unspecified), the Inhibition in test [1] was 96%; in test [2], 2%; in test [3] it was 3%.
With `COc1cc2nccc(Nc3cc(C)cc(O)c3)c2cc1OC.Cl`, the Inhibition in test [1] is reported as 97%; in test [2] it was 0%; in test [3], 0%.
Regarding `CC(C)CNCc1ccc(OCc2cccc(COc3ccc(CNCC(C)C)cc3I)c2)c(I)c1.Cl`, the Inhibition in test [1] is reported as 98%; in test [2], 84%; in test [3], 23%.
Taken in the same sequence, the figures for `CN(C)CCNC(=O)c1cccc(-c2cnc3ccc(NCc4ccc(Cl)c(Cl)c4)nn23)c1` were 100%, 53% and 31%.
Consider `Cc1ccccc1Nc1nc(Nc2ccccc2)c2ccccc2n1.Cl`, for which the Inhibition in test [1] is 100%; in test [2], 21%; in test [3] it was 19%.
Taken in the same sequence, the figures for `Cc1cc(N2CCC(C)CC2)nc2cc(O)ccc12` were 89%, 41% and 31%.
Taken in the same sequence, the figures for `Cc1[nH]c(C)c(-c2ccc(OCc3ccc(OC(F)(F)F)cc3)nc2)c(=O)c1Cl` were 98%, 96% and 3%.
Taken in the same sequence, the figures for `Fc1ccc2[nH]c(-c3ccc(-c4ccc(CN5CCN(CCN6CCOCC6)CC5)cc4)s3)nc2c1.O=C(O)C(F)(F)F` were 99%, 98% and 39%.
As for `Cc1ccc(NC(=S)N2CCCN(CCCCCNC(=O)/C=C/c3ccc(Cl)c(Cl)c3)CC2)cc1Cl`, the Inhibition in test [1] amounted to 93%; in test [2] it was 5%; in test [3], 14%.
Taken in the same sequence, the figures for `COc1ccc(CNc2nc(Nc3cccc(C#N)c3)nc(Nc3cccc(C#N)c3)n2)cc1Cl` were 100%, 83% and 0%.
With `CCC[C@@H]([C@@H](CC(C)C)C(=O)N[C@@H](CCC/N=C(/N)NS(C)(=O)=O)C(=O)Nc1nccs1)N(O)C=O`, the Inhibition came to 95% in test [1], 41% in test [2] and 10% in test [3].
In the case of `COc1ccc2nccc([C@@H](O)CN3CCC(NCc4nc5c(cc4Cl)SCC(=O)N5)C(F)C3)c2c1.Cl` (stereo partly specified), the Inhibition in test [1] was 94% and 99%; in test [2] it was 94% and 100%; in test [3], 20% and 10%.
With `O=C(CCc1c[nH]cn1)Nc1ccc(-c2cccc(-c3nc4ccccc4[nH]3)c2)cc1`, the Inhibition in test [1] is recorded as 100%; in test [2], 42%; in test [3], 12%.
For the molecule `Cc1cc(NC2CCCC2)nc(Nc2ccccc2)n1`, the Inhibition was 100% in test [1], 75% in test [2] and 26% in test [3].
Taken in the same sequence, the figures for `CC=CC(=O)N1CCN(c2nccc(-c3ccc(C(C)(C)C)cc3)n2)CC1` were 95%, 70% and 20%.
Regarding `CCc1ccccc1N=C1c2c(cccc2[N+](=O)[O-])C(=O)C1C(C)=O` (stereo unspecified), the Inhibition was found to be 99% in test [1], 96% in test [2] and 0% in test [3].
`Cc1nnc(N2C(=N)SC(=Cc3ccc(-c4ccc(OC(F)(F)F)cc4)o3)C2=O)s1`: the figures for the Inhibition in test [1], in test [2] and in test [3] were 85%, 58% and 37%, respectively.
Taken in the same sequence, the figures for `CC[C@H]1CN(Cc2ccco2)CC[C@H]1CCCc1ccnc2ccc(O)cc12` were 93%, 14% and 31%.
Taken in the same sequence, the figures for `CCCC(CNCc1cccc(I)c1)CNc1cc(=O)c2ccccc2[nH]1` (stereo unspecified) were 100%, 96% and 0%.
Taken in the same sequence, the figures for `Cc1ccccc1CN1CCCN(Cc2ccc(C(=O)Nc3ccc(Cl)cc3)cc2)CC1.O=C(O)C(F)(F)F` were 93%, 15% and 48%.
On to `CCCCCCCN1CC[C@@H](CCCc2ccnc3ccc(OCCN4CCNCC4)cc23)[C@@H](CC)C1.Cl`, for which the Inhibition is reported as 100% in test [1], 98% in test [2] and 82% in test [3].
`COc1ccc(CNC2CCN(C)CC2)cc1-c1ccc(S(=O)(=O)NCc2cccnc2)s1.O=C(O)C(F)(F)F`: the Inhibition in test [1] was determined as 100%; in test [2], 3%; in test [3], 10%.
For `O=C(Nc1ccc(Br)cc1)c1cc(Br)ccc1NS(=O)(=O)c1cc(C(F)(F)F)cc(C(F)(F)F)c1`, the Inhibition in test [1] is 85%; in test [2] it was 67%; in test [3], 68%.
In the case of `O=C(/C=C/c1ccc(Cl)c(Cl)c1)N1CCCC(CCCN2CCC(c3c[nH]c4ccccc34)CC2)C1` (stereo unspecified), the values for the Inhibition in test [1], in test [2] and in test [3] were 89%, 15% and 30%, respectively.
Turning to `CCCOc1ccc(NC(=O)c2cccs2)cc1Cl`, the Inhibition in test [1] is given as 88%; in test [2] it was 86%; in test [3], 1%.
`COc1ccc(/C=C/C(=O)NCCCCCN2CCC(c3c[nH]c4ccccc34)CC2)cc1O`: the Inhibition in test [1] is 91%; in test [2] it was 1%; in test [3], 9%.
Take `Cc1ccoc1C(=O)Nc1ccc(-c2cccc(-c3nc4cccc(C)c4[nH]3)c2)cc1`: the Inhibition in test [1] was found to be 95%; in test [2] it was 69%; in test [3], 15%.
Turning to `CCc1ccc(CN2CCC(CNC(=O)c3cc(-c4cccc(C(F)(F)F)c4)cs3)C2)cc1.O=C(O)C(F)(F)F` (stereo unspecified), the Inhibition is on record as 97% in test [1], 48% in test [2] and 45% in test [3].
Consider `CCOc1cc(Br)c(C(C)NC(=O)c2ccccc2)cc1OCC` (stereo unspecified), for which the results for the Inhibition in test [1], in test [2] and in test [3] were 92%, 10% and 0%, respectively.
Taken in the same sequence, the figures for `C[C@@H](CC1CCCCC1)OC(=O)N(C)[C@H]1CCN(C#N)C1` were 84%, 62% and 4%.
`COc1ccc(CNC(=O)c2cc3c(=O)n4ccccc4nc3n(CCc3ccccc3)c2=N)cc1`: the results for the Inhibition in test [1], in test [2] and in test [3] were 99%, 22% and 26%, respectively.
Taken in the same sequence, the figures for `CCN1CCN(c2ccc(Nc3ccnc4ccc(Br)cc34)cc2)CC1` were 98%, 86% and 37%.
`COc1cccc(C(=O)NCc2nnc(S)n2-c2ccc(Cl)c(Cl)c2)c1`: the figures for the Inhibition in test [1], in test [2] and in test [3] were 100%, 100% and 0%, respectively.
Consider `Cc1c(C)c2c(c(C)c1O)CC[C@@](C)(C(=O)N1CCC(CCN3CCC(c4c[nH]c5ccccc45)CC3)CC1)O2`, for which the values for the Inhibition in test [1], in test [2] and in test [3] were 98%, 91% and 37%, respectively.
Regarding `CCOc1ccc(Nc2cc(C)nc(Nc3ccc(OCC)cc3)n2)cc1`, the Inhibition in test [1] is recorded as 100%; in test [2] it was 49%; in test [3], 3%.
Taken in the same sequence, the figures for `Cc1cc(F)ccc1Nc1nc(N(C)c2ccccc2)c2cc(OCCN(C)C)ccc2n1` were 94%, 55% and 37%.
With `Cc1ccc(CNC(=O)[C@H](Cc2ccccc2)Nc2cc(C)nc(NCc3ccccc3C)n2)cc1.O=C(O)C(F)(F)F`, the results for the Inhibition in test [1], in test [2] and in test [3] were 97%, 50% and 23%, respectively.
Take `CN1CCC(NCc2cccc(-c3nn(C)c4nc(NC5CCCC5)ncc34)c2)CC1`: the figures for the Inhibition in test [1], in test [2] and in test [3] were 98%, 44% and 1%, respectively.
As to `COc1ccc(OC)c(Cc2cnc3nc(N)nc(N)c3c2C)c1` [PIRITREXIM], the Inhibition turned out to be 92% in test [1], 97% in test [2] and 68% in test [3].
Take `Fc1cc(Cl)ccc1Nc1ccnc2cc(-c3ccc(CN4CCOCC4)o3)ccc12`: the Inhibition in test [1] is 99%; in test [2], 98%; in test [3] it was 33%.
Taken in the same sequence, the figures for `COc1ccc(S(=O)(=O)NC2CCN(c3ccnc4cc(Cl)ccc34)C2)cc1.O=C(O)C(F)(F)F` (stereo unspecified) were 100%, 86% and 12%.
Taken in the same sequence, the figures for `CCn1c(-c2nonc2N)nc2c(-c3cc4ccccc4s3)ncc(C(=O)N3CCC(N)C3)c21.O=C(O)C(F)(F)F` (stereo unspecified) were 98%, 66% and 99%.
`CCOc1cc(C(=O)NC2CCN(Cc3ccccc3)C2)ccc1-c1nc2cc(Cl)ccc2[nH]1` (stereo unspecified): the Inhibition in test [1] is on record as 98%; in test [2] it was 60%; in test [3] it was 7%.
In the case of `CCOC(=O)c1cccc(NC(=O)Nc2cccc(-c3ncc(OCCCN)c4c3nc(-c3nonc3N)n4CC)c2)c1.O=C(O)C(F)(F)F`, the figures for the Inhibition in test [1], in test [2] and in test [3] were 100%, 98% and 16%, respectively.
Regarding `Cc1cccc2nc(-c3cccc(-c4ccc(CNCc5ccc(S(C)(=O)=O)cc5)cc4)c3)[nH]c12.O=C(O)C(F)(F)F`, the Inhibition amounted to 100% in test [1], 98% in test [2] and 8% in test [3].
Take `Cc1ccc(C(C)C)c(Oc2ccc3nc(N)nc(N)c3c2)c1`: the Inhibition in test [1] is 96%; in test [2], 33%; in test [3], 61%.
Taken in the same sequence, the figures for `CCc1ccc(-c2cnc(N)c3cc(-c4ccnc(N)n4)ccc23)cc1` were 92%, 70% and 37%.
Taken in the same sequence, the figures for `Cn1cncc1-c1ccc2ncnc(Nc3ccc(OCc4ccccc4)cc3)c2c1` were 100%, 99% and 4%.
Take `CN1CCN(CCCN(Cc2ccc(-c3cccc(CNC4CCCC4)c3)cc2)C(=O)/C=C/c2ccccc2)CC1.O=C(O)C(F)(F)F`: the Inhibition turned out to be 100% in test [1], 87% in test [2] and 36% in test [3].
Taken in the same sequence, the figures for `Cc1nc(-c2nc(NCc3ccccn3)ncc2-c2ccsc2)sc1C` were 92%, 87% and 0%.
Taken in the same sequence, the figures for `COc1cc(Cl)c(C)cc1N(Cc1ccccc1-c1ccccc1)S(=O)(=O)c1ccc(C(F)(F)F)cc1` were 90%, 62% and 23%.
Consider `CC(C)C[C@H](NC(=O)c1ccc(OCCN2CCOCC2)cc1)C(=O)N[C@H](/C=N/N1CCNC1=O)CCc1ccccc1`, for which the Inhibition in test [1] is reported as 89%; in test [2], 94%; in test [3], 1%.
Taken in the same sequence, the figures for `Cc1ccc(Cn2c(N3CCC(C(=O)NCc4ccccn4)CC3)nc3ccccc32)cc1` were 100%, 99% and 0%.
Taken in the same sequence, the figures for `O=C(Nc1ccc(N2CCNCC2)nc1)c1oc(-c2ccccc2)nc1C(F)(F)F` were 100%, 62% and 7%.
Taken in the same sequence, the figures for `Cl.N=c1n(Cc2ccc(Cl)cc2)c2ccccc2n1CC(O)c1ccc(Cl)c(Cl)c1` (stereo unspecified) were 98%, 99% and 58%.
For the molecule `C=CC[C@H](C[C@H](O)[C@H](Cc1ccccc1)NC(=O)c1ccc(-n2cccn2)cc1)C(=O)NC1CCCCC1`, the Inhibition in test [1] worked out at 96%; in test [2], 0%; in test [3], 1%.
As to `COc1ccc(-c2cccc(NC(=O)c3ccccc3)c2)cc1CN1CCCN(C)CC1.O=C(O)C(F)(F)F`, the Inhibition is reported as 98% in test [1], 25% in test [2] and 22% in test [3].
On to `Cc1cccc2nc(-c3ccc(-c4ccc(CN5CCCC(N)C5)cc4)s3)[nH]c12.O=C(O)C(F)(F)F` (stereo unspecified), for which the results for the Inhibition in test [1], in test [2] and in test [3] were 100%, 100% and 29%, respectively.
For `CC(Cc1ccc(OCC(=O)NCC2CCN(CCc3cccc(Cl)c3)CC2)cc1)NCCc1cccc(Cl)c1.Cl` (stereo unspecified), the Inhibition in test [1] is reported as 96%; in test [2], 85%; in test [3] it was 100%.
As for `COc1cc2nccc(Nc3ccc(OCc4ccc(NC(C)=O)cc4)cc3)c2cc1OC.Cl`, the Inhibition in test [1] is 100%; in test [2], 95%; in test [3] it was 24%.

A word on the Inhibition: it is the change of the read-out against control, counted positive when it falls. The low end stands for little suppression, the high end for strong suppression.
